# In all, about 69,000 compounds went through this assay and about 8,600 (12%) showed an effect of 50% or more. For the sample, strong results were picked, then their nearest neighbours and some compounds at random.
# Test system: Plasmodium berghei
# Test: Screen against P. berghei liver stage (PbLuc), transformed with Luciferase, at 10uM
# Type: functional, HepG2
# Conditions: tested at 10 uM
row,Structure (SMILES),INHIBITION [%]
1,Fc1ccc(-c2nc(CN3CCCCC3Cn3cncn3)co2)cc1 (stereo not given),-0.113
2,CCOC1COC2(CCN(CC3CCOCC3)CC2)C1 (stereo not given),31.2
3,COc1ncnc(N)c1CNCCc1ccc(-n2cccn2)cc1,16.8
4,Cc1nccc([C@H]2C[C@@H]3CCN(S(C)(=O)=O)C[C@H]3O2)n1,33.2
5,CCOc1ncccc1NC(=O)c1cc(C)sc1C,-8.66
6,CN(CCCc1cc(-c2ccccc2)no1)S(C)(=O)=O,-42.55
7,CN1CCOC(CNCc2coc(-c3ccccc3Cl)n2)C1 (stereo not given),16.8
8,CCc1n[nH]c(C2CN(C(=O)c3csnn3)CCO2)n1 (stereo not given),40.4
9,CC(C)(C)CC(=O)N1CCC(c2nn(CCN)c3nccnc23)C1 (stereo not given),-3.31
10,CCCC(O)CN1CC(C)(C)CN(C(=O)c2ccc(Cl)cc2)CC1=O (stereo not given),46.4
11,Cc1ccc(C(=O)N2CCn3cc(CN4CCCCC4)nc3C2)o1,17.4
12,CCNc1ncc(C(=O)NC(CC)c2ccnn2C)cn1 (stereo not given),48.2
13,CC(=O)N1CCN(Cc2ccccn2)CC2(CC(=O)N(C)C2)C1 (stereo not given),14.1
14,CS(=O)(=O)N1CCc2sc(C(=O)NCc3ccncc3)cc21,41.1
15,O=C(NCCNc1ncccn1)N1CCN(c2nccs2)CC1,-14.6
16,CCN(Cc1nc(COC)no1)Cc1cc2ccc(F)cc2[nH]c1=O,0.546
17,COc1ccc(CC(C)(O)CNC(=O)Cc2cccs2)cc1 (stereo not given),40.7
18,CN(C)C(=O)CN1CCCC1c1cccc(Cc2ccccc2F)n1 (stereo not given),42.6
19,Cc1nn(C)c(C)c1C1COCCN1c1ncnc2c(C)cccc12 (stereo not given),28.6
20,CN(C)C(C(=O)N1CCN(CCn2cccc2)CC1)c1cccc(F)c1 (stereo not given),44.7
21,Cc1nc(CN2CCCC(NCc3ccc(Cl)s3)C2)no1 (stereo not given),26.5
22,CSCC[C@H](NC(=O)N1CCC(Cc2ccccc2)CC1)C(=O)O,20

row,Structure (SMILES),INHIBITION [%]
1,Cc1cnc(-c2cccc(-c3ccn(CCCO)n3)c2)nc1N(C)C,26.8
2,Cc1ccc2c(n1)N(CCn1cccn1)CCN(C(=O)NC(C)C)C2,-32
3,C[C@@H]1CN(C(=O)c2ccsc2)C[C@]12CCN(c1ccsc1)C2=O,35.3
4,CCC1=NC(SCC(=O)c2ccccc2)c2cc(CC)sc2N1 (stereo not given),79.7
5,Cc1nc(CN(C)c2nccc(N(C)C)n2)cs1,51.5
6,O=C1CCNc2ncc(-c3ccccc3Cl)cc2CN1C1CC1,50.2
7,O=C(c1ccnnc1)N1C[C@@H]2C[C@@H](c3nc(C4CC4)cs3)O[C@@H]2C1,-60.2
8,O=C(c1cncc2ccccc12)N1CCC[C@@H]1CO,-10.6
9,CN(C)c1cnn(CC(=O)N2CCN(Cc3cccs3)CC2)c(=O)c1,65.7
10,CN(C)C(=O)N1CC(C(=O)NCC2CC2)C2(CCOCC2)C1 (stereo not given),36.7
11,CC(C)(C)OC(=O)N1CCCc2ccc(NCc3ncc[nH]3)cc21,51.8
12,COc1ccc(NC(=O)NCc2cccc(N(C)C)n2)c(Cl)c1,7.49
13,O=C(CCc1ccccc1)N1CCCC(c2n[nH]c3nccnc23)C1 (stereo not given),32.8
14,Cc1nc(C)c(C(=O)NCCOc2ccc(C(F)(F)F)cn2)o1,64.4
15,CN1CCN(C2COC3(CCN(c4ccc(C#N)cc4)CC3)C2)CC1 (stereo not given),39.5
16,Cc1nn(CCC(=O)NC2CCCOC2)c(C)c1C (stereo not given),3.35
17,O=C(CCn1cncn1)N1CCCC(CO)(CCCc2ccccc2)C1 (stereo not given),72.3
18,c1cncc(CN2CCC3(COCCN(C4CCOCC4)C3)C2)c1 (stereo not given),17.5
19,O=C(C1CCOCC1)N1CCc2onc(COc3cccnc3)c2C1,46.2
20,Cc1ncc(Cl)c(C(=O)N2CCCC(n3nc(C)nc3C)C2)n1 (stereo not given),17.265
21,CC(C)OCCCNC(=O)CS(=O)(=O)Cc1cccc(Cl)c1,-63.3
22,Cc1nc2cc(C(=O)N3CCn4c(nnc4C4CC4)C3)ccc2s1,10.9

row,Structure (SMILES),INHIBITION [%]
1,CCc1nc(C)c(-c2nccn2CC2CCCCO2)[nH]1 (stereo not given),-10.2
2,O=C(CCNCc1cccc(O)c1)N1CCc2sccc2C1,81.2
3,Cc1ccc(C(=O)N2CCC3(CC2)C(=O)NCCN3C)cc1O,4.64
4,CN1CCN(c2ncnc3c2CCN(c2ncc(F)cn2)CC3)CC1,24.9
5,Cc1ccc(N2CCCC(NCc3ccc4c(c3)OCCO4)C2)nn1 (stereo not given),-19.4
6,Cc1nccn1C1CCCN(C(=O)COC2CCCC2)C1 (stereo not given),39.735
7,CC(C)c1nnc2ccc(N3CCC(C(=O)Nc4nccs4)CC3)nn12,79.8
8,CC(C)(C)c1nc(CN(Cc2cccnc2)C2CN3CCC2CC3)no1 (stereo not given),54.8
9,CN(C)C[C@H]1C[C@@H]2CN(C(=O)c3ccco3)C[C@@H]2O1,42.3
10,CN(Cc1cc(Br)cs1)Cc1nnsc1Cl,46.3
11,Cc1cc(CN2C[C@@H]3COC[C@H](C(=O)N4CCCCO4)[C@@H]3C2)no1,21.8
12,COCCCNC(=O)Cn1c(C)cc(=O)n2nc(-c3cccs3)nc12,49.1
13,Cc1noc(-c2cccnc2N(C)Cc2cscn2)n1,68.8
14,CCOC(=O)C1(O)CCN(C(=O)Nc2cccc(CC)c2)CC1,-41.8
15,COc1ccc(S(=O)(=O)N2CCC(O)(CN(C)C)C2)cc1 (stereo not given),38.2
16,O=C(COC1CCCC1)NC(C(=O)Nc1cc[nH]n1)c1ccccc1 (stereo not given),62.6
17,COC(=O)c1cc(C(=O)N2CCCC(C)C2)n(-c2ccccc2)n1 (stereo not given),8.5
18,O=C(Nc1cnn(C2CCOCC2)c1)c1ccc2c(c1)OCO2,-38.6
19,O=C(c1cc(Cl)c[nH]1)N1CCN(CCc2ccccn2)CC1,9.79
20,CCSc1ccccc1C(=O)NCCn1nc(-n2cncn2)ccc1=O,16.5
21,O=C(CCOc1ccc(Cl)cc1)N1CCN(c2cnccn2)CC1,3.19
22,O=C(NCCc1noc(C2CCCO2)n1)c1cn2ccsc2n1 (stereo not given),39.9

row,Structure (SMILES),INHIBITION [%]
1,CN(Cc1noc(C(C)(C)C)n1)C1CCCN(c2cccnn2)C1 (stereo not given),66.2
2,Cn1cc(C(=O)N2CCN(Cc3cscn3)CC2)ccc1=O,-8.22
3,Cc1nc(CN(C)Cc2cc3c(cc2OC(F)F)OCO3)oc1C,11.3
4,CC(=O)NCc1ccc(-n2ccnc2C)nc1,57.6
5,CC1COCCN1Cc1nc(-c2cccs2)no1 (stereo not given),22.9
6,c1cnc(N2CCOC3(CCN(CC4CCCCC4)CC3)C2)nc1,34.7
7,Cc1noc(NC(=O)c2ccc(Br)cc2)n1,91.5
8,Cc1cc(CS(=O)(=O)C(C)C(=O)N(C)c2ccccc2)on1 (stereo not given),59.4
9,COCCN1CCCn2c(nc(CNS(C)(=O)=O)cc2=O)C1,25.8
10,Cc1cccc(N2CCc3ncc(CNS(C)(=O)=O)n3CC2)n1,22.4
11,O=C(NCc1ccco1)c1cc[n+]([O-])cc1,-10.0965
12,Cc1cc(N(C)C)nc(NCCn2cccn2)n1,-24.4
13,Clc1cccc(Cl)c1CN(CCCN1CCOCC1)Cc1cccnc1,19.3
14,CC(C)n1cnc2c(N3CCCC3)nc(C3CCNCC3)cc21,-3.52
15,c1ccc(Oc2ncccc2CNCc2ccccn2)cc1,19.7
16,CC(C)c1nc2n(n1)CC(NCc1ncc(C(C)(C)C)o1)CC2 (stereo not given),-33.9
17,COc1cccc(-c2noc(CN3CCOCC3C)n2)c1 (stereo not given),-7.35
18,Cn1cc(CN(C/C=C/c2ccccc2)C2CC2)cn1,-59.5
19,COCCOCCSc1nnc(Cc2ccccc2F)o1,6.88
20,Nc1ncnc2nc(C3CCCCN3)ccc12 (stereo not given),26.45
21,COCCCC(=O)NCc1cccc(NC(N)=O)c1,15.8
22,Cc1ccc(-c2nc(CN(Cc3ccco3)C3CCS(=O)(=O)C3)cs2)o1 (stereo not given),62.8

row,Structure (SMILES),INHIBITION [%]
1,CC(COc1ccccc1)NS(C)(=O)=O (stereo not given),52.6
2,Fc1cccc2[nH]c(CN3CCn4c(nnc4C4CC4)C3)nc12,-33.5
3,CCCn1c(C)c(CC(=O)N(C)CC(=O)OC)c2c1CC(C)(C)CC2=O,4.25
4,CC1CCN(C(=O)[C@H]2CC[C@@H]3[C@@H](CCN3Cc3nccs3)O2)CC1,39.5
5,CN1CC(=O)N(c2cccnc2)CC12CCN(C(=O)c1cccnc1)C2 (stereo not given),-13.3
6,COc1ccccc1CCN1CCCC(CN(C)Cc2ccc(C)o2)C1 (stereo not given),22
7,OC1COCCN(Cc2cc(-c3ccccc3OC(F)(F)F)no2)C1 (stereo not given),-26.1
8,O=C1CC(c2cccnc2)c2c(c(C(=O)O)cn2-c2ccccc2F)N1 (stereo not given),19.4
9,O=C(c1cc(C2CCCC2)no1)N1CCCCC1,-12.5
10,CN(C)C(=O)N1CCc2onc(C(=O)Nc3cccnc3)c2C1,-40.5
11,CCC(C)N1Cc2c(C(=O)N3CCCC3)nn(C)c2C1 (stereo not given),23.1
12,COc1ccc(OC)c([C@@H]2N[C@H](c3nccs3)Cc3ccsc32)c1,43.4
13,CCCc1nc(CN(CC)C(=O)c2ccc(OC)c(OC)c2)no1,30.1
14,Cc1ccc(C(=O)N2CCN(CCc3ccccc3)CC2)c(=O)[nH]1,-6.45
15,CCc1ccc2nc(NCCCN(CCO)CCO)cc(C)c2c1,42
16,Cc1ccc(N2CC[C@@H]3[C@@H]2CCN3Cc2ccsc2)nn1,51.2
17,CN(C)C(=O)c1noc2c1CN(C(=O)CCCN1CCCCC1)CC2,41.5
18,CN(C)c1cc(C2CCCN2C(=O)c2ccc(=O)n(C)c2)ccn1 (stereo not given),-76.7
19,Cn1cncc1-c1nnc([C@H]2CCN(Cc3ncc[nH]3)C2)o1,69.6
20,Cc1ccc(CN(C)C(=O)c2cc(Cn3ccnc3C(C)C)[nH]n2)o1,42.3
21,Cc1nc(-c2ccccc2C)n(CC(=O)NC2CCCC2)n1,7.27
22,C[C@@H]1CN(C2CCN(c3ccccc3)CC2)CC[C@@]1(O)C1CCOCC1,-2.61
